Source: PubChem BioAssay (several laboratories)
ERa coact inh: ERα–SRC-1 coactivator interaction inhibitors, primary screen, biochemical, TR-FRET, ERα LBD, estradiol-bound | Estrogen receptor (Homo sapiens), P03372 | TR-FRET ER-alpha LBD / SRC-1 peptide | inhibition, % at 25.6 µM | 86,000 tested, 1.7% active | AID 629, 2007; in the data active = inhibition above about 50%;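 also: 0% = receptor plus peptide control and 100% = peptide only without receptor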
Target sequence (P03372 whole entry, looked up, the tested form may be a part): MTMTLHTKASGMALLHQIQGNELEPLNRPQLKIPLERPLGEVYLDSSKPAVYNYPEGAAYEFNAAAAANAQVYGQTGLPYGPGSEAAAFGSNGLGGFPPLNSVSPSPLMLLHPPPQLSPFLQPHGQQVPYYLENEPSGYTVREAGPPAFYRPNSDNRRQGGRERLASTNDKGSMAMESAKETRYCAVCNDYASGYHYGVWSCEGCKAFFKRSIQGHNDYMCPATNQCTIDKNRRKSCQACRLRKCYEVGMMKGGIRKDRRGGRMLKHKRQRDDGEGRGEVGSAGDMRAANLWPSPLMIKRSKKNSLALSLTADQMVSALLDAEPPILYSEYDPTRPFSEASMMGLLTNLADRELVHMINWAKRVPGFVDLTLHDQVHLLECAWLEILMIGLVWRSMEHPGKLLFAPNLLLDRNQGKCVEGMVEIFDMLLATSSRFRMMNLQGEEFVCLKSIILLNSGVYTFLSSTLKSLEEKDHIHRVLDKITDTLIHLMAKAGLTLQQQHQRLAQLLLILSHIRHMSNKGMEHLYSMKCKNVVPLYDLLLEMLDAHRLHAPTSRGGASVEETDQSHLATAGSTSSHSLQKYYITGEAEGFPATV
Candida biofilm: clotrimazole potentiators killing Candida biofilms, primary screen, with clotrimazole, Alamar Blue. AID 834, 2007. C. albicans biofilm + clotrimazole. 85,000 tested, 0.14% active. inhibition, % at 6 µM;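 active = inhibition above 20%; inactive = inhibition below 20%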;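 also: preformed 24 hr biofilms exposed to compound for 48 hr; 0% = biofilm without compound and 100% = blank killed by clotrimazole plus chlorhexidine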
FAK blocker: FAK kinase inhibitors, primary screen, biochemical. Focal adhesion kinase 1 (Homo sapiens), Q05397. biochemical FAK kinase activity assay. inhibition, %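 (tested at 7 µM)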. 97,000 tested, 0.84% active. AID 727, 2007; in the data active = inhibition above about 19%;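 also: 0% = DMSO and 100% = reference compound high control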
ERa coact pot: enhancers of ERα–SRC-1 coactivator binding, primary screen, biochemical, TR-FRET, ERα LBD, low estradiol. TR-FRET ERalpha-LBD/SRC-Cy5 coactivator binding, 2 h; 100 = basal binding, no effect. coactivator binding (% of control), % at 25.6 µM. 86,000 tested, 1.3% active. AID 639, 2007. Estrogen receptor (Homo sapiens), P03372; in the data active = activity above about 200%;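 also: binding measured in presence of low estradiol as agonist stimulus; 0% = peptide alone without receptor and 100% = receptor with peptide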
Smad3 FoxH1 inh: Smad3/FoxH1 peptide binding inhibitors, primary screen, biochemical, TR-FRET. TR-FRET Smad3/Dy647-FoxH1 peptide binding, europium anti-His. inhibition, % at 25 µM. 88,000 tested, 0.29% active;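 active = compounds that reduce the energy-transfer binding signal between the protein and its labelled peptide by more than half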;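 also: 0% = Smad3 plus labelled peptide maximal FRET and 100% = peptide-only background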
ERb SRC1 inh: inhibitors of ERβ-SRC1 coactivator interaction, primary screen, biochemical, TR-FRET, ERβ LBD, SRC-1 peptide | Estrogen receptor beta (Homo sapiens), Q92731 | TR-FRET ER-beta LBD / SRC1-Cy5 peptide binding; receptor agonist-loaded with 1 µM estradiol | inhibition, % at 25.6 µM | 86,000 tested, 1.3% active;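 active = compounds whose percent inhibition of the receptor-coactivator binding signal exceeds about 50% in the single-dose screen, limit read from the data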;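 also: 0% = receptor plus peptide wells without compound and 100% = peptide-only wells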
Active calls of the source: *; · = not tested or not shown; + = active, no number; [ ] = another dose, or the depositor's remark. Only some compounds are listed: those with a hit (about 3.3% of all), similar ones and a draw of the others.

SMILES | ERa coact inh | Candida biofilm | FAK blocker | ERa coact pot | Smad3 FoxH1 inh | ERb SRC1 inh
COc1ccc(-c2nnc(SCC(=O)c3[nH]c(C)c(C(C)=O)c3C)o2)cc1 | 22 | 6 | -1 | 275* | -1 | 32
O=C(O)c1cccc(S(=O)(=O)Nc2ccc3oc(=O)sc3c2)c1 | 42 | 2 | 11 | 44 | -3 | 52*[fluorescence artefact?]
CCCSc1nnc(Nc2ccccc2C)s1 | -5 | 4 | -4 | 98 | -3 | 1
Nc1nc(N)c2[nH]c(CNC3CCC(C(=O)O)CC3)nc2n1 (centres undefined) | · | · | · | · | 4 | ·
Cc1nc(SCC(=O)O)c2oc3ccccc3c2n1 | -1 | 2 | 0 | 107 | 2 | -1
Cc1cc2ccccc2n1CCNC(=O)c1ccc(S(=O)(=O)N2CCCCC2)cc1 | 14 | 6 | -4 | 348*[fluorescence artefact?] | 5 | 26
O=c1[nH]c2[nH]c(=S)[nH]c(=S)c2[nH]1 | · | · | · | · | 68* | ·
CCOC(=O)CC(=O)CSc1nc(C)nc2c1oc1ccccc12 | -9 | 6 | 1 | 92 | 7 | 5
Clc1cccc(Cl)c1C(Nc1nncs1)Nc1nncs1 | · | · | · | · | 9 | ·
Cc1ccc(C)c(N2CCN(C(=O)c3ccc4nc(-c5ccco5)c(-c5ccco5)nc4c3)CC2)c1 | 27 | 6 | 2 | 56 | -10 | 43
COC(=O)Cn1ncc2c3ccccc3n(C)c2c1=O | · | · | -1 | · | · | ·
Cc1cc(C)c2nc(SCC(=O)N3CCCCC3)c(C#N)cc2c1 | -6 | 7 | -7 | 181 | 20 | 17
CCOC(=O)c1c(C)[nH]c(C)c1C(=O)CSc1nnc(-c2ccc(OC(F)F)cc2)o1 | 46 | 4 | 9 | 276* | 2 | 24
Cc1c(Br)cc(C(=O)NCc2ccco2)c(C)c1C | 51* | 5 | · | 99 | 0 | 24
c1ccc(-c2nnc(-c3ccccc3)c(-c3c[nH]c4ccccc34)n2)cc1 | -7 | 5 | -7 | 96 | 0 | -2
C[C@H](C(=O)c1ccccc1)[C@@H](c1ccccc1)N1CCOCC1 | · | · | · | · | 11 | ·
Cn1c(Cn2c(=O)sc3ccccc32)nnc1SCC(=O)NC1CCCCC1 | -3 | 21* | · | 134 | 8 | -18
CN(C(=O)c1ccno1)c1nnc(-c2ccccn2)s1 | -7 | 20* | 0 | 127 | -4 | -7
CC(C)(C)N=C1NC(=NC(C)(C)C)c2ccccc21 | 7 | · | 4 | 101 | 2 | -9
C=CCn1c(=O)[nH]c2cc(C(=O)N3CCN(c4cc(C)ccc4C)CC3)ccc2c1=O | -6 | 9 | 2 | 106 | -6 | 35
CCOc1cc(NC(=O)c2cccs2)c(OCC)cc1NC(=O)c1ccco1 | 8 | 7 | 1 | 75 | -6 | 65*
O=C(Nc1ccccc1)c1ccc(N2CCN(c3ccccc3)CC2)c(S(=O)(=O)N2CCOCC2)c1 | 31 | 2 | 1 | 405*[fluorescence artefact?] | -5 | 26
Cc1cccc(NC(=O)CSc2ncnc3c2oc2ccccc23)c1 | 50*[fluorescence artefact?] | -1 | -239 | 395*[fluorescence artefact?] | 42 | 58*[fluorescence artefact?]
COC(=O)C(NC(=O)c1ccccc1)(Nc1cc(C)cc(C)n1)C(F)(F)F (centres undefined) | -11 | 6 | -1 | 113 | -7 | -6
COc1ccc(-c2nc(Cn3c(SCc4ccccc4F)nc4ccncc43)c(C)o2)cc1 | -2 | -6 | 10 | 458*[fluorescence artefact?] | -7 | 21
SMILES | ERa coact inh | Candida biofilm | FAK blocker | ERa coact pot | Smad3 FoxH1 inh | ERb SRC1 inh
Cc1cc(C(=O)CSc2nc3ccccc3c(=O)n2C)c(C)n1Cc1ccc2c(c1)OCO2 | -23 | 0 | -2 | +[fluorescence artefact?] | -241 | -7
O=S1(=O)N=C(Nc2ccc(N3CCOCC3)cc2)c2ccccc21 | -25 | 3 | -2 | 80 | -5 | 51*[fluorescence artefact?]
CN(C)Cc1c(O)ccc2[nH]cnc12 | -21 | 9 | 5 | 108 | -3 | 8
COc1ccccc1C(=O)Nc1nc(-c2cccs2)c(NC(C)=O)s1 | 66* | 6 | 1 | 72 | -3 | 35
COc1ccccc1/C=c1\sc2nc(-c3ccncc3)nn2c1=O | 9 | 0 | · | 101 | -13 | 13
CCOc1cccc(-c2nn3c(-c4cc(C)[nH]n4)nnc3s2)c1 | 10 | -3 | -3 | 90 | 1 | -4
CC(NC(=O)c1cc2c(=O)n(C)c3ccccc3c2n1C)c1ccc2c(c1)OCCO2 (centres undefined) | 19 | 4 | -1 | 277*[fluorescence artefact?] | -11 | 6
COC(=O)C(/C=N/OCc1ccc([N+](=O)[O-])cc1)NC(=O)c1cccc(Cl)c1 (centres undefined) | 24 | 11 | 2 | 395*[fluorescence artefact?] | -10 | 20
CCCCc1nc2sc3c(c2c(=O)[nH]1)CCC3 | 4 | 6 | 3 | 96 | 0 | 6
CC1(C)Cc2c(sc3c4nnnn4c4nnnn4c23)CO1 | 80* | 6 | · | 43 | 11 | 6
Cn1c(=O)c2c(ncn2CCCNC2=CC(C)(C)CC(=O)C2)n(C)c1=O | 37 | 6 | 1 | 49 | 6 | 52*
Cc1ccc(-c2nc3ccccc3s2)cc1NC(=S)NC(=O)c1ccccc1 | · | · | -3 | · | · | ·
Cc1ccc(S(=O)(=O)NCCn2c(C)cc3ccccc32)cc1 | -14 | 11 | -6 | 376* | 10 | -7
Cc1ccc(-n2c(SCC(=O)Nc3nccs3)nc3c(c2=O)SCC3)cc1 | 45 | -1 | · | 194 | -71 | 14
O=C(O)[C@@H]1[C@H](C(=O)O)[C@@H](C(=O)O)C[C@H]1C(=O)O | · | · | · | · | 11 | ·
COC(=O)CC[C@@H](C)[C@@H]1CC[C@@H]2[C@H]3CC[C@H]4C[C@@H](O)CC[C@]4(C)[C@@H]3CC[C@]21C | · | · | · | · | 37 | ·
CCOC(=O)CNC(=O)CSc1ncnc2c1cnn2Cc1ccccc1 | 0 | 10 | 0 | 69 | 11 | 5
CCNc1ccc(Br)cc(C(=O)/C=C/c2ccc(Cl)cc2Cl)c1=O | 85*[fluorescence artefact?] | 9 | 0 | 101 | 0 | 76*[fluorescence artefact?]
NC(=O)NC(=O)[C@H]1CCCC[C@@H]1C(=O)O | · | · | · | · | -5 | ·
